Results filed as inconclusive are left out. Where a call stands in place of a potency, no number is given. The source made the active and inactive calls. Unless noted, calls come from the whole dose curve; as a rule, active = well fitted curve in the direction sought with a large enough effect in the repeat runs; inconclusive = weak or mixed curves; inactive = no such curve, though single readings can be large; an effect the other way counts as inactive or inconclusive.
Experiments:
[1] = target: Cytochrome P450 3A4 (Homo sapiens) (UniProt P08684); assay: qHTS Assay for Activators of Cytochrome P450 3A4 (AID 885; active = well fitted curve in the direction sought with a large enough effect; an effect the other way counts as inactive or inconclusive; note: nearly all actives have a fitted effect of over 65% in size)
Cytochrome P450 3A4 (Homo sapiens), sequence (P08684 whole entry, looked up): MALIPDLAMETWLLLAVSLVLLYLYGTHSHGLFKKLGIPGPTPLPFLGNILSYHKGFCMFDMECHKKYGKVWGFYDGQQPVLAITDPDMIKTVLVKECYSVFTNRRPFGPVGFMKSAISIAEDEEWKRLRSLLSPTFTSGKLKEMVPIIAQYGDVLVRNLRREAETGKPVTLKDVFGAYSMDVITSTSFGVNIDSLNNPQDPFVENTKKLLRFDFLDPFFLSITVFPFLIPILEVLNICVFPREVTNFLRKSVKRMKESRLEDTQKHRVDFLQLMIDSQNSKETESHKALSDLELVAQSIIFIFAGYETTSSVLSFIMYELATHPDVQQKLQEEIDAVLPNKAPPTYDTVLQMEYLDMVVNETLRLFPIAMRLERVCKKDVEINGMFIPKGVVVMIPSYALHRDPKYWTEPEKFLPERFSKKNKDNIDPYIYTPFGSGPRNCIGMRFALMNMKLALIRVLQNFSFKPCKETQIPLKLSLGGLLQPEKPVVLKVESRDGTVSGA
Outline: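 Luminescent readout of luciferin formed from 25 uM Luciferin-PPXE (KM level) by 20 nM CYP3A4 in 200 mM KPO4, with 60 min NADPH-driven reaction at room temperature after 10 min compound exposure. Ketoconazole (57 uM) defined 100% inhibition.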

[2] = Confirmation and Secondary Assay for Modulators of Hemoglobin Beta Chain Splicing at IVS2 654 locus (AID 910; active = well fitted curve in the direction sought with a large enough effect; an effect the other way counts as inactive or inconclusive;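 note: HeLa cells stably carrying EGFP split by mutant beta-globin IVS2-654 intron; per-well total GFP intensity by laser scanning cytometry after 2-day treatment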)
Outline: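 Readout: per-well total peak green fluorescence (488 nm ex, 500–520 nm em) from objects 5–250 µm, reflecting correct splicing of an EGFP-654 reporter. Compounds were applied for 2 days at 37 °C to overnight-plated HeLa EGFP-654 cells; controls were DMSO and 500 nM IVS2-654 PNA.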

[3] = Confirmation and Secondary Assay for Modulators of Hemoglobin Beta Chain Splicing at IVS2 705 locus (AID 930; active = well fitted curve in the direction sought with a large enough effect; an effect the other way counts as inactive or inconclusive;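 note: HeLa cells stably expressing the EGFP-705 splicing reporter; GFP fluorescence per well restored by corrected splicing of the IVS2-705 intron in EGFP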)
Outline: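 Secondary splice-site specificity test uses HeLa expressing CMV-driven EGFP interrupted by IVS2-705; cells were treated 2 days at 37C with 500 nM antisense PNA as positive control.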

[4] = qHTS Assay for Lipid Storage Modulators (AID 1519; calls by dose curve); conditions: Drosophila S3 cells, BODIPY lipid droplet/cell ratio, laser cytometry, cells loaded with oleic acid; for activity change, negative = inhibition: at 57.5 µM (top of the series)
Outline: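 Cells seeded at 5,000 per well were treated with compounds over a concentration series and loaded with oleic acid (400 uM, as added). Lipid droplet fluorescence (488 nm excitation, 500-530 nm channel) was read by laser-scanning cytometry and normalized to 20 uM Triacsin C.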

[5] = target: Cytochrome P450 2D6 (Homo sapiens) (UniProt P10635); assay: Cytochrome P450 family 2 subfamily D member 6 (CYP2D6) small molecule antagonists: luciferase biochemical (cell-free) qHTS assay (AID 1645840); note: nearly all actives have a fitted effect of over 55% in size; note: potency is the fitted concentration of half-maximal effect
Cytochrome P450 2D6 (Homo sapiens), sequence (P10635 whole entry, looked up): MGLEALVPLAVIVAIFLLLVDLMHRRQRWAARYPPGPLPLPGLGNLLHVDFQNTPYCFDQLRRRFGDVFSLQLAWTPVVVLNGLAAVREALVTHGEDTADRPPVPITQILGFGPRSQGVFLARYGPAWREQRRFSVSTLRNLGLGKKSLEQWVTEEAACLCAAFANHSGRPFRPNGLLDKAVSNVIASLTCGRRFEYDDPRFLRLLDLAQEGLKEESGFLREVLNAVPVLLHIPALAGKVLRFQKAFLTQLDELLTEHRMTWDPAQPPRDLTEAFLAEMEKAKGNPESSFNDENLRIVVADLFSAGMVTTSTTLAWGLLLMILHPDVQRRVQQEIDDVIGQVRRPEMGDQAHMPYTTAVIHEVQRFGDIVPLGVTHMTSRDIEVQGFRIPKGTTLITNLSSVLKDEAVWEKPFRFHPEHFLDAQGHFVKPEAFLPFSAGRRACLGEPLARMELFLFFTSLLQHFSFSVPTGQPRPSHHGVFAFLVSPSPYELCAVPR
Outline: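 P450-Glo CYP2D6 system: proluciferin substrate converted by enzyme to luciferin, read by luminescence proportional to activity. Enzyme-substrate mix with compound 10 min at room temperature, then NADPH regeneration 1 h before detection reagent.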

[6] = measured here: cell count channel max response
[7] = measured here: lipid channel max response

COC1=CC(=O)C(O)=C/C1=C\C=C\c1ccccc1
Potency [1]: inactive
Potency [2]: inactive
Potency [3]: inactive
activity change, negative = inhibition [4]: -23.3% (inactive)
max response [4, 6]: -8.41%
max response [4, 7]: -29.1%

CCCCC[C@H](O)CC[C@@H]1[C@H]2Cc3cccc(OCC(=O)O)c3C[C@H]2C[C@H]1O
Potency [5]: inactive

COc1ccc(C(=O)NC(c2ccc(Cl)cc2)c2cc(Cl)c3cccnc3c2O)cc1 (stereo not given)
Potency [5]: inactive

COc1ccc(C(=O)Nc2ccc3oc(-c4ccc(OC)cc4)nc3c2)cc1
Potency [5]: inactive

CC(=O)OC1CC[C@@]2(C)C3CC(=O)[C@]4(C)C(C(C)=O)=CCC4C3CC[C@H]2C1 (stereo not given in full)
Potency [2]: inactive
Potency [3]: inactive
activity change, negative = inhibition [4]: -12.8% (inactive)
max response [4, 6]: 4.87%
max response [4, 7]: -10%

Cc1nc2c3ccccc3nc(NNC(=O)CCC(=O)N3CCN(c4ccccc4F)CC3)n2n1
Potency [5]: inactive

CCc1ccc(CN(Cc2ccco2)C(=O)COc2ccccc2Cl)cc1
Potency [5]: 7.56 µM (active)

Cc1[nH]n2c(=O)cc(-c3ccc(Cl)cc3)nc2c1-c1ccccc1
Potency [5]: inactive

C#C[C@@]1(O)CCC2C3CCc4cc(O)ccc4C3CC[C@@]21C (stereo not given in full)
Potency [2]: inactive
Potency [3]: inactive
activity change, negative = inhibition [4]: 6.48% (inactive)
max response [4, 6]: 1.86%
max response [4, 7]: 11.2%

CC1(C#N)CCN(c2c(C(=O)N3CCN(S(C)(=O)=O)CC3)cnc3cc(F)c(F)cc23)CC1
Potency [5]: inactive

COc1ccc2cc(Br)ccc2c1
Potency [5]: inactive

CC(C)=CCCC(C)C1CC[C@@]2(C)C3=C(CC[C@@]12C)C1(C)CCC(O)C(C)(C)C1CC3 (stereo not given in full)
Potency [2]: inactive
Potency [3]: inactive
activity change, negative = inhibition [4]: 6.04% (inactive)
max response [4, 6]: 10.4%
max response [4, 7]: 15.7%

c1ccc(Cn2c(-c3ccc(OC[C@H](C4CCNCC4)n4c(-c5ccccc5)nc5ccccc54)cc3)nc3ccccc32)cc1
Potency [5]: 12 µM (active)

Cc1cc(C)cc(NC(=O)Cn2c(=O)n(-c3ccc(C)c(C)c3)c(=O)c3oc4ccccc4c32)c1
Potency [5]: 0.425 µM (active)

Cc1cccn2c(=O)c(/C=C(\C#N)c3nc4ccccc4s3)c(Oc3ccc(F)cc3)nc12
Potency [5]: inactive

CN1N=C(N)c2cn([C@@H]3O[C@H](COP(=O)(O)O)[C@@H](O)[C@H]3O)c3ncnc1c23
Potency [5]: inactive

Cc1onc(-c2ccccc2Cl)c1C(=O)Cl
Potency [5]: inactive

OCCOCCOCCOCCOCCN1CCN(C(c2ccc(Cl)cc2)c2ccc(Cl)cc2)CC1
Potency [5]: 8.49 µM (active)

O=C(O)c1ccc(Cc2c(-c3cccc(-c4ccccc4)c3)[nH]n(-c3nc(C(=O)O)cs3)c2=O)cc1
Potency [5]: 9.52 µM (active)

Cn1c(=O)c2c(nc(CN3CCN(C(=O)C4CC4)CC3)n2Cc2ccccc2Cl)n(C)c1=O
Potency [5]: inactive

CCOC(=O)c1csc(-n2nc(-c3ccc(F)c(F)c3)c(Cc3ccc(S(N)(=O)=O)cc3)c2N)n1
Potency [5]: inactive

COc1ccc(NC(=O)Cn2cc(C(=O)c3cccs3)c3ccccc32)cc1
Potency [5]: 2.68 µM (active)

Cn1c(=O)c2c(nc(CN3CCN(C(=O)C4CC4)CC3)n2Cc2cccc(F)c2)n(C)c1=O
Potency [5]: inactive

NCC1O[C@@H](O[C@H]2C(O)C(O[C@@H]3C(O[C@H]4OC(CO)C(O)C(O)C4N)C(N)CC(N)[C@H]3O)O[C@@H]2CO)C(N)C(O)C1O (stereo not given in full)
Potency [2]: inactive
Potency [3]: inactive
activity change, negative = inhibition [4]: 10.8% (inactive)
max response [4, 6]: 18.8%
max response [4, 7]: 35.3%

Source: PubChem BioAssay (NCATS)
